Out of some 5,500 compounds screened, about 2,000 (36%) were called active. Another 18% or so got no clear call; they are omitted. Cut-off read from the data, not from the text of the source: active = normalized growth mostly below about 0.91 (no sharp cut-off); inconclusive = no clear call, values can overlap the other calls; inactive = mostly above about 0.92. Some of the results follow.
Experiment: chemical genetic growth profiling, strain panel (AID 1159580);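 note: tested at 20 µM; growth read once vehicle control cultures reached saturation at 30 °C; 1 = growth at the plate median or of vehicle wells; lower values mean less growth of the strain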
Conditions: S. cerevisiae deletion strains, growth OD

Measured: normalized growth

CC(C)COC(=O)OCN1C(=O)CN(CCN2CC(=O)N(COC(=O)OCC(C)C)C(=O)C2)CC1=O
inactive: locus YAL040C, strain CLN3, hits give low values 1.01 | locus YCL061C, strain MRC1 (second series), hits give low values 1.01 | locus YDR150W, strain NUM1, hits give low values 1.01 | locus YDR363W, strain ESC2, hits give low values 1.01 | locus YER002W, strain NOP16, hits give low values 0.997 | locus YGR078C, strain PAC10, hits give low values 1 | locus YJR075W, strain HOC1, hits give low values 1.01 | locus YMR307W, strain GAS1, hits give low values 1.01 | locus YNL175C, strain NOP13, hits give low values 1 | locus YNL197C, strain WHI3, hits give low values 0.999 | locus YNL224C, strain SQS1, hits give low values 0.996 | locus YNL322C, strain KRE1, hits give low values 1.01 | locus YOR083W, strain WHI5 (second series), hits give low values 1.01 | locus YPL055C, strain LGE1, hits give low values 1.03

CCCCCc1ccc(S(=O)(=O)Nc2ccc3c(c2)C(=O)OC3)cc1
active: locus YLR113W, strain HOG1, hits give low values 0.86
inactive: locus YAR019C, strain CDC15, hits give low values 0.991 | locus YBL105C, strain PKC1, hits give low values 0.994 | locus YBR135W, strain CKS1, hits give low values 0.981 | locus YBR136W, strain MEC1, hits give low values 0.982 | locus YBR160W, strain CDC28, hits give low values 0.984 | locus YDL017W, strain CDC7, hits give low values 0.985 | locus YDL028C, strain MPS1, hits give low values 0.983 | locus YDL101C, strain DUN1, hits give low values 0.998 | locus YDL108W, strain KIN28, hits give low values 0.982 | locus YDL132W, strain cdc53, hits give low values 0.985 | locus YDL214C, strain PRR2, hits give low values 0.948 | locus YDR052C, strain DBF4, hits give low values 0.998 | locus YDR054C, strain cdc34, hits give low values 0.974 | locus YDR226W, strain ADK1, hits give low values 0.987 | locus YDR477W, strain SNF1, hits give low values 0.972 | locus YER123W, strain YCK3, hits give low values 0.969 | locus YER133W, strain GLC7, hits give low values 0.951 | locus YFL009W, strain cdc4, hits give low values 0.981 | locus YFL029C, strain CAK1, hits give low values 0.983 | locus YFR003C, strain YPI1, hits give low values 0.987 | locus YFR019W, strain FAB1, hits give low values 0.975 | locus YFR028C, strain CDC14, hits give low values 0.985 | locus YGR040W, strain KSS1, hits give low values 0.949 | locus YGR052W, strain FMP48, hits give low values 1.03 | locus YGR092W, strain DBF2, hits give low values 0.992 | locus YHR030C, strain SLT2, hits give low values 0.997 | locus YHR079C, strain IRE1, hits give low values 0.977 | locus YHR082C, strain KSP1, hits give low values 1.02 | locus YHR205W, strain SCH9, hits give low values 0.963 | locus YIL147C, strain SLN1, hits give low values 0.983 | locus YJL095W, strain BCK1, hits give low values 0.967 | locus YJL128C, strain PBS2, hits give low values 0.944 | locus YJL157C, strain FAR1, hits give low values 0.953 | locus YJR016C, strain ILV3, hits give low values 0.977 | locus YJR066W, strain TOR1 (second series), hits give low values 0.937 | locus YJR066W, strain TOR1, hits give low values 1.02 | locus YKL048C, strain ELM1, hits give low values 0.967 | locus YKL067W, strain YNK1, hits give low values 0.959 | locus YKL101W, strain HSL1, hits give low values 0.933 | locus YKL193C, strain SDS22, hits give low values 0.978 | locus YKL203C, strain TOR2, hits give low values 1.02 | locus YLR133W, strain CKI1, hits give low values 0.963 | locus YLR403W, strain SFP1, hits give low values 0.938 | locus YML070W, strain DAK1, hits give low values 0.945 | locus YMR001C, strain CDC5, hits give low values 0.986 | locus YMR205C, strain PFK2 (second series), hits give low values 0.963 | locus YMR277W, strain FCP1, hits give low values 0.982 | locus YNL006W, strain LST8, hits give low values 0.99 | locus YNL020C, strain ARK1, hits give low values 0.966 | locus YNL161W, strain CBK1, hits give low values 0.978 | locus YNL183C, strain NPR1, hits give low values 0.964 | locus YNL207W, strain RIO2, hits give low values 0.967 | locus YNL222W, strain SSU72, hits give low values 0.978 | locus YNL307C, strain MCK1 (second series), hits give low values 0.979 | locus YOL078W, strain AVO1, hits give low values 0.979 | locus YOL136C, strain PFK27, hits give low values 0.948 | locus YOR061W, strain CKA2, hits give low values 0.976 | locus YOR119C, strain RIO1, hits give low values 1.01 | locus YOR231W, strain MKK1, hits give low values 0.917 | locus YOR329C, strain SCD5, hits give low values 0.985 | locus YPL031C, strain PHO85, hits give low values 0.966 | locus YPL153C, strain RAD53, hits give low values 0.951 | locus YPL204W, strain HRR25, hits give low values 0.942 | locus YPL209C, strain IPL1, hits give low values 0.981 | locus YPL256C, strain CLN2, hits give low values 0.923 | locus YPR025C, strain CCL1, hits give low values 0.983 | locus YPR106W, strain ISR1, hits give low values 0.971 | locus YPR111W, strain DBF20, hits give low values 0.954 | strain NNK1, hits give low values 0.976 | strain TSCII, hits give low values 0.988
